Hit rate of the full screen: of about 200,000 compounds, about 330 (0.17%) were called active. This excerpt belongs to a sample that is enriched for actives. Unmarked numbers belong to inactive results.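 Rule for the calls: active = activation factor of 2 or more at 20 µM, a signal rise over negative controls twice the positive control's; inactive = the rest.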

The subject of the test is alkaline phosphatase, intestinal [Bos taurus]. As to the kind of experiment: IAP enzyme activity enhancers – biochemical, bovine IAP, CDP-star luminescence, primary screen (AID 1016). The note with it: purified bovine IAP, 30 min, at 20 µM, stronger effect = higher value, fold of DMSO-control signal, blank-subtracted.
On to `O=C(COC(=O)c1cc([N+](=O)[O-])ccc1NCc1ccccc1)NC1CCCCC1`, for which the activation factor was 1.

For the molecule `O=C(NN1C(=O)C2C3C=CC(O3)C2C1=O)c1ccncc1` (stereo unspecified), the activation factor was 0.8.

Take `CCCNC(=S)N1CCCC(c2nc3ccccc3[nH]2)C1` (stereo unspecified): the activation factor was 1.1.

For `CCc1ccc(C2C(C#N)=C(N)N(N3CCOCC3)C3=C2C(=O)CC(C)(C)C3)s1` (stereo unspecified), the activation factor was 1.

Take `COc1ccc(S(=O)(=O)N(C)CC(=O)N2CCCC2)cc1Cl`: the activation factor is 1.

Regarding `CC1Cc2ccccc2N1C(=O)CSc1nnc(C2CC2)n1C` (stereo unspecified), the activation factor was 1.

Consider `O=C(NCc1cccs1)c1ccc(Br)o1`, for which the activation factor is 1.

Take `CCS(=O)(=O)c1ccc(O)c(NC(=O)COc2ccc(Cl)cc2)c1`: the activation factor is 1.

For the molecule `O=C(Nc1cccn(Cc2ccccc2Cl)c1=O)NC1CCCCC1`, the activation factor is 1.

In the case of `CCOC(=O)Cn1c2c(c(-c3ccccc3OC)cc1=O)CCCC2`, the activation factor was 2.1 (active).

As for `CC1(C)Cc2cccc(OCC(=O)N3CCN(c4ccc([N+](=O)[O-])cc4)CC3)c2O1`, the activation factor was 0.9.

Turning to `COc1cccc(N(Cc2nnc3n2CCCCC3)C(=O)Nc2ccccc2F)c1`, the activation factor was 1.1.

As for `O=C(CN1CCOCC1)Nc1c(Cl)cc(Cl)cc1Cl`, the activation factor is 1.

In the case of `N#Cc1c(-c2ccc(Cl)cc2)c2c([nH]c1=S)CCCC2`, the activation factor is 0.8.

Turning to `COc1ccccc1NC1=NC2(CCCC2)N=C(N)N1`, the activation factor is 0.9.

`COc1ccccc1Nc1nc(N)nc(CN(C)C2CCCCC2)n1`: the activation factor is 0.9.

As to `COc1ccc(/C=N/NC(=O)CNC(=O)c2ccc(S(=O)(=O)N3CCCC3)cc2)c(OC)c1`, the activation factor is 1.1.

As to `COc1ccc(CCNC(=O)CSc2nc(-c3ccc(OC)c(OC)c3)ccc2C#N)cc1`, the activation factor was 2.1 (active).

For `CCCn1c(C(O)c2ccc(OCC)cc2)nc2ccccc21` (stereo unspecified), the activation factor is 19.1 (active).

For the molecule `Cc1c(NC(=O)CCC2CCCCC2)cc(C(=O)N2CCOCC2)cc1[N+](=O)[O-]`, the activation factor was 0.9.

Turning to `CC(Sc1nc(-c2ccccc2)cc(C(F)(F)F)n1)C(=O)Nc1ccc2c(c1)OCO2` (stereo unspecified), the activation factor was 0.9.

For `COCCn1c(=NC(=O)c2ccccc2[N+](=O)[O-])sc2cc(S(C)(=O)=O)ccc21`, the activation factor is 1.2.

For the molecule `C[C@@H](O)c1nc2ccccc2n1N`, the activation factor was 0.9.

`Cc1cc2oc(=O)cc(CN3CCN(S(=O)(=O)c4cccs4)CC3)c2cc1C(C)C`: the activation factor was 0.9.

Regarding `C=CCC(CC=C)(C(N)=O)c1ccccc1`, the activation factor was 1.

Take `Cc1ccc(S(=O)(=O)N2CCN(CC(=O)N/N=C/c3cc([N+](=O)[O-])ccc3Cl)CC2)cc1`: the activation factor is 0.5.

`NS(=O)(=O)c1ccc(NC(=O)COC(=O)c2ccco2)cc1`: the activation factor was 1.

Regarding `CC(C)Nc1nnc(SCC(=O)/C=C2\N(C)c3ccccc3C2(C)C)s1`, the activation factor was 1.1.

Consider `C=CCc1cccc2cc(C(=O)NC3CCCC3)c(=O)oc12`, for which the activation factor is 0.9.

Regarding `Cc1cc(C)c(NC(=S)N2CCCC2C(=O)O)c(C)c1` (stereo unspecified), the activation factor is 0.7.

With `COc1cc(C(O)c2nc3ccccc3n2C)cc(OC)c1OC` (stereo unspecified), the activation factor was 1.

On to `Cc1sc2nc(COC(=O)C(NC(=O)c3ccc(Cl)cc3Cl)C(C)C)[nH]c(=O)c2c1C` (stereo unspecified), for which the activation factor is 0.7.

On to `CCn1c(C(C)C)n[nH]c1=S`, for which the activation factor was 0.9.

With `Cc1cccc(C)c1NC(=O)C1CCCN1C(=O)OC(C)(C)C` (stereo unspecified), the activation factor is 0.8.

In the case of `CN(C)c1ccc(NC(=O)CSc2n[nH]c(-c3ccco3)n2)cc1`, the activation factor is 1.

For `CCCC1OC23CCCCC2C(C#N)(C#N)C1(C#N)C(=N)O3` (stereo unspecified), the activation factor is 1.1.

In the case of `CC(=O)Cn1ncc(N2CCOCC2)c(Br)c1=O`, the activation factor was 1.1.

`Cc1cc(Br)ccc1SCC(=O)OCC(=O)NCc1ccc2c(c1)OCO2`: the activation factor is 0.8.

For the molecule `CC(=O)N1CCN(S(=O)(=O)c2ccc(C)c([N+](=O)[O-])c2)C1C(C)C` (stereo unspecified), the activation factor is 1.

Regarding `Cc1cc2ccccn2c1C(=O)c1cccc(S(=O)(=O)N2CCOCC2)c1`, the activation factor was 1.

As to `NS(=O)(=O)c1ccc(NC(=O)COC(=O)C2(c3ccc(F)cc3)CCCC2)cc1`, the activation factor was 2.7 (active).

Consider `CC(NC(=O)c1ccc(N2CCNCC2)c([N+](=O)[O-])c1)C12CC3CC(CC(C3)C1)C2` (stereo unspecified), for which the activation factor is 1.1.

Take `COc1cccc(C(=O)Nc2cc3c(cc2Br)OCCCO3)c1`: the activation factor was 1.1.

`O=S(=O)(NCC1CCCO1)c1cnc(Cl)c(Cl)c1` (stereo unspecified): the activation factor was 1.

Regarding `Cc1cccc(CC(=O)N2CCN=C2SCc2ccc([N+](=O)[O-])cc2)c1`, the activation factor was 0.8.

For the molecule `CCOc1ccc(C(O)Cc2nc3ccccc3n2C)cc1` (stereo unspecified), the activation factor was 0.8.

Take `COc1ccc(C2/C(=C(/O)c3ccccc3)C(=O)C(=O)N2c2ncccn2)cc1OC` (stereo unspecified): the activation factor was 1.

Turning to `Cc1csc(SCC(=O)Nc2sccc2C#N)n1`, the activation factor was 1.2.

With `COCCNc1cc(NCCOC)c([N+](=O)[O-])cc1[N+](=O)[O-]`, the activation factor is 1.3.

Regarding `Cc1ccc(S(=O)(=O)C2C(=O)NC3(C)CC2c2ccccc2O3)cc1` (stereo unspecified), the activation factor was 0.9.

Consider `Cc1ccc(S(=O)(=O)N(C)C)cc1NC(=O)/C=C/c1cccs1`, for which the activation factor was 0.9.

With `CCOc1cc(N2CCOCC2)c(OCC)cc1NC(=O)C1=NN(c2cccc(C)c2)C(=O)CC1`, the activation factor was 0.9.

With `C1=C(CCNc2ncnc3c2cnn3-c2ccccc2)CCCC1`, the activation factor was 0.9.

Consider `CC(=O)N/C(=C/c1ccc(OC(F)F)cc1)C(=O)O`, for which the activation factor was 1.

As to `O=C(O)c1ccc2c3c(cccc13)C(=O)N(OS(=O)(=O)c1ccccc1)C2=O`, the activation factor is 1.3.

Turning to `CN(CCc1ccccn1)C(=O)CCC1CCCN(Cc2ccccc2OC(F)F)C1` (stereo unspecified), the activation factor was 1.1.

As for `CCS(=O)(=O)N1Cc2ccccc2CC1C(=O)Nc1nc2ccc(F)cc2s1` (stereo unspecified), the activation factor is 1.

For `Cc1ccc(NC(=O)NC(=O)N(C2CCCCC2)S(=O)(=O)c2ccccc2)cc1`, the activation factor is 1.1.

On to `Cc1ccnc(NC(=O)Cn2ccc([N+](=O)[O-])n2)c1`, for which the activation factor was 1.

Take `O=C(COC(=O)c1ccco1)NCc1ccc(Cl)cc1`: the activation factor was 1.

As for `COc1cc2c(cc1NC(=O)CN1CCN(S(=O)(=O)c3ccc(F)cc3)CC1)oc1ccccc12`, the activation factor is 2 (active).

With `CN(C)c1ccc(/C=N/NC(=O)c2ccc(Cn3cc(Br)cn3)o2)cc1`, the activation factor was 1.

As to `CN(c1ccccc1)S(=O)(=O)c1cccc(NC(=O)Cc2c(F)cccc2Cl)c1`, the activation factor was 0.9.

Take `CCc1cc(-c2n[nH]c(=S)n2CC(C)C)cs1`: the activation factor was 1.

With `COc1cc(NC(=S)NCc2ccc(S(N)(=O)=O)cc2)cc(OC)c1`, the activation factor was 1.

As for `C/C(=C\c1ccco1)CN1CCC(N2CCC(C(=O)N3CCOCC3)CC2)CC1`, the activation factor is 1.1.

For the origin of these results see PubChem BioAssay AID1016 (Sanford-Burnham Center for Chemical Genomics, 2008).
